# M1 ag parental = counter-screen for M1 agonists: effect in parental CHO-K1 cells; 360,000 tested, 0.48% active; Fluo-8 calcium fluorescence; scaled to maximal ATP response, vehicle zero; activation, % at 3 µM; AID 602248; in the data active = activation above about 15%;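 note: untransfected CHO-K1 host cells lacking M1 receptor as counterscreen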
# CHO-K1 Ca antag = counter-screen for M1 antagonists: effect in parental CHO-K1 cells | ATP-induced calcium, Fluo-8 fluorescence | 360,000 tested, 0.6% active | AID 602250 | inhibition, % at 3 µM;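 active = inhibition above a per-plate cutoff, the plate's mean sample inhibition plus 3 SD, cut at about 24% in these data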;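 note: 0% = DMSO plus EC80 ATP and 100% = DMSO alone without ATP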
# CHO-K1 Ca PAM = nonselective activator or artifact in parental CHO-K1 calcium assay; 360,000 tested, 0.02% active; activation, % at 3 µM; ATP EC20, Fluo-8 calcium fluorescence; 0% at ATP EC20, 100% at ATP max;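 active = activation above the run cutoff, the mean activation of all test compounds plus 3 SD, cut at about 40% in these data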;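 note: peak over basal fluorescence ratio in a 140 s read after ATP addition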
# CHRM1 antagonist = antagonists of human M1 muscarinic receptor | CHO-K1 hM1, Fluo-8 calcium fluorescence, ACh EC80 antagonist | inhibition, % at 3 µM | 360,000 tested, 1.3% active | P11229;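 active = percent inhibition above its own plate's cutoff, namely the mean of that plate's compound wells plus 3 SD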;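 note: peak over basal fluorescence ratio during 140 s after agonist addition; 0% = ACh EC80 plus DMSO and 100% = DMSO alone without agonist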
# Target sequence (P11229 whole entry, looked up): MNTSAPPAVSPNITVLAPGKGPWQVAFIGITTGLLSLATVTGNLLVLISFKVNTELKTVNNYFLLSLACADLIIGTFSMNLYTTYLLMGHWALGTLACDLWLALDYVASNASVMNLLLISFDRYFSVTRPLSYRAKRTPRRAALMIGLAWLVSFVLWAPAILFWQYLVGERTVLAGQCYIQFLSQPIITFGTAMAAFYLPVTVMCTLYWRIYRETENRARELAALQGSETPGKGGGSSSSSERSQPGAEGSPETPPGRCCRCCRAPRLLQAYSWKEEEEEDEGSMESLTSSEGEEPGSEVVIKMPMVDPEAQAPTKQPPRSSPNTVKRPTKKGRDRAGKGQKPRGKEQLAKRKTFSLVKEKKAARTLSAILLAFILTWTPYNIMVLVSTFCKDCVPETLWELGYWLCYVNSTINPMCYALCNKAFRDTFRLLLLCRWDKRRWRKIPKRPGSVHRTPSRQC
# M1 ag = agonists of human M1 muscarinic receptor; 360,000 tested, 0.33% active; activation, % at 3 µM; CHO-K1 hM1, Fluo-8 calcium fluorescence, agonist mode; 0% DMSO, 100% acetylcholine EC100; P11229; AID 588814;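 active = activation above the run's mean compound activation plus 3 SD, cut at about 16% in these data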;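 note: peak over basal fluorescence ratio within a 140 s kinetic read after compound addition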
# CHRM1 PAM = positive allosteric modulators of human M1 muscarinic receptor | P11229 | CHO-K1 hM1, Fluo-8 calcium fluorescence, ACh EC20; 0% = ACh EC20, 100% = maximal ACh | activation, % at 3 µM | 360,000 tested, 0.088% active; in the data active = activation above about 19%, passing the limit was not always enough
# An asterisk follows results filed as active; . = no result given. A selection: hits, their analogues and other compounds. The true share with any hit is near 2.3%.
SMILES,M1 ag parental,CHO-K1 Ca antag,CHO-K1 Ca PAM,CHRM1 antagonist,M1 ag,CHRM1 PAM
Cc1ccc(C(=O)N2CCN(c3ccccc3F)CC2)cc1S(=O)(=O)N1CCOCC1,1.4,-13.8,25.4,-0.6,-7.1,5.7
CN1C(CC(=O)Nc2ccc(Cl)cc2Cl)c2ccccc2CC1(C)C (stereo not drawn),0.4,-8.9,12.8,33.7*,-8.7,-19.8
COCCNc1nc(NCc2cccs2)nc2ccsc12,85.0*,64.1*,-18.4,90.9*,93.3*,-33.3
CCN1/C(=C/c2ccc3cc(C)ccc3[n+]2CC)Sc2cc(C)c(C)cc21,11.3,49.9*,-14.6,39.5*,0.6,-18.3
O=C(CN1CCN(c2ccc([N+](=O)[O-])cc2)CC1)c1ccccc1,2.3,3.0,12.7,39.6*,-7.9,-26.2
CCOC(=O)c1[nH]c(C)c(C(=O)N2CCN(C(=O)OCC)CC2)c1CC,-0.1,25.6*,-11.7,3.5,-0.4,0.6
COc1ccc(N2CCN(C(=O)c3ccc(COc4ccc([N+](=O)[O-])cc4)o3)CC2)cc1,13.7,-1.5,-8.7,29.6*,0.2,-14.8
O=C1NC(c2cccc([N+](=O)[O-])c2)Oc2ccccc21 (stereo not drawn),-0.8,27.4*,-19.5,10.1,-2.8,-7.1
O=C(O)c1ccc(-c2nc3ccccc3s2)o1,0.7,-12.2,7.4,-24.4,-3.2,6.9
CCN(Cc1cc(=O)n2ccsc2n1)c1cccc2ccccc12,1.1,-4.1,6.7,2.8,-7.7,-1.7
CCOc1cc(/C=C(\C#N)C(=O)NCc2cccnc2)ccc1O,9.2,32.5*,-14.8,-5.8,-3.4,12.2
CCCc1c(-c2ccc(Cl)cc2)ncn1Cc1ccccc1OC,15.6*,2.6,8.8,.,.,.
CCOC(=O)c1ccc(N2CCN(c3ccccc3F)CC2)c(NC(=O)Nc2cccc(OC)c2)c1,6.1,41.2*,-4.5,31.6*,0.8,-12.2
COC(=O)c1ccc(C[n+]2ccccc2)cc1,-0.4,23.9*,-5.8,-15.5,-8.8,8.8
COc1cc(C(=O)NC(CCSC)C(=O)OCc2cc([N+](=O)[O-])cc3c2OCOC3)cc(OC)c1OC (stereo not drawn),3.9,-5.9,10.5,25.9*,-1.7,-8.0
COc1ccc(Cc2nc3ccccc3[nH]2)cc1OC,0.3,46.5*,-2.9,4.9,-6.4,1.5
O=C(CSc1ccccc1C(=O)O)NCC1CCCCC1,0.0,-10.4,17.0,2.1,-2.1,9.0
O=C(NC1CCCCCCC1)c1cc(COc2ccc3ncccc3c2)on1,11.1,28.8*,1.8,49.4*,-4.7,-18.5
O=C(CN(c1ccccc1)S(=O)(=O)c1ccccc1)Nc1ccc(F)cc1,1.9,-7.4,-9.7,1.7,-5.0,1.3
C/C(=N\NC(=O)OC(C)(C)C)c1ccc(-n2ccnc2)cc1,0.9,-1.1,-5.0,9.2,0.3,-2.2
O=C(COC(=O)c1ccc(NS(=O)(=O)c2ccc3c(c2)OCCO3)cc1)NC1CCS(=O)(=O)C1 (stereo not drawn),-0.9,25.1*,-12.4,-5.8,-9.2,3.0
COCCCNc1nc(N)c([N+](=O)[O-])c(Nc2ccccc2OC)n1,20.4*,5.3,10.6,-17.9,10.5,9.7
O=C(CC1NCCc2ccccc21)Nc1ccccc1 (stereo not drawn),0.7,1.7,13.0,4.0,-10.9,-0.7
Cc1ccccc1C1c2[nH]c3ccccc3c2CCN1Cc1cccn1-c1ncccn1 (stereo not drawn),-0.2,-3.7,-14.0,66.1*,-6.4,-25.7
O=C1CSC(=Nc2ccc(Cl)cc2)N1Cc1ccco1,3.6,28.6*,-20.4,14.3,-3.7,-6.4
SMILES,M1 ag parental,CHO-K1 Ca antag,CHO-K1 Ca PAM,CHRM1 antagonist,M1 ag,CHRM1 PAM
CC1CCN(S(=O)(=O)c2ccc(NC(=O)CN3CCCC(C)C3)cc2)CC1 (stereo not drawn),0.2,7.3,-5.6,5.4,-7.1,-5.2
Cc1ccc2c(c1)/C(=N/OS(=O)(=O)c1ccccc1)CCS2,0.2,-10.5,18.8,-0.2,-3.3,5.9
CCOC(=O)c1cn(Cc2ccc(C)cc2)c2cc(F)ccc2c1=O,-0.7,6.1,-15.7,-10.0,16.7*,17.6
Cc1ccc(C(C)C)cc1OCCn1cncn1,0.3,-6.7,14.9,-8.0,-2.5,2.0
COC(=O)c1ccc(NC(=O)Cn2nc(-c3ccncc3)nc2SCC(=O)Nc2nccs2)cc1,-0.3,2.7,1.4,32.8*,-5.5,-21.4
COc1ccc(-n2nc3c(c2NC(=O)C(C)Oc2ccccc2)CS(=O)C3)cc1 (stereo not drawn),0.6,-8.4,11.4,-8.8,-1.5,4.7
CCn1nnnc1NCc1ccc(N2CCCC2)cc1,0.4,-13.7,14.4,89.4*,-4.7,-22.3
CCOC(=O)C(=CNc1ccc(N2CCCCC2)c(S(=O)(=O)Nc2ccccc2OC)c1)C(=O)OCC,-0.5,7.0,-10.8,13.4,-2.4,-5.5
CCOP(=O)(OCC)C(C)(C)NC(=O)Nc1ccc(Cl)c(Cl)c1,11.8,-17.4,18.6,1.3,-0.2,-4.6
O=[N+]([O-])c1ccccc1NCCOc1ccccc1,-0.1,-0.8,-4.4,-4.2,-6.3,2.0
CN(C)S(=O)(=O)n1cc(/C=C(\NC(=O)c2ccccc2Cl)C(=O)N2CCCC2)c2ccccc21,4.0,-4.8,6.4,12.1,6.8,-1.6
CCc1nnc(NC(=O)CCC(=O)N2CCN(C3CCCCC3)CC2)s1,0.6,-15.8,9.6,-1.5,18.9*,-3.9
Cc1nc(SCC(=O)N2CCOCC2)c2c3c(sc2n1)CCC3,0.8,-9.9,6.2,0.8,0.2,2.4
CC(=O)O[C@H]1C[C@@]2(C)[C@@H](C[C@@H](O)[C@H]3[C@@]4(C)CC[C@@H](O)[C@@H](C)[C@@H]4CC[C@@]32C)/C1=C(\CCC=C(C)C)C(=O)O,0.9,-12.4,15.9,-20.4,-5.9,-5.5
CC(=O)Nc1ccc(Nc2ncnc3c2cnn3-c2cccc(C)c2)cc1,0.5,-8.0,7.2,5.1,-3.4,-0.5
COc1cccc(NC(=O)C(c2ccccc2)N2CCN(CC(=O)N3CCOCC3)CC2)c1 (stereo not drawn),0.5,-12.7,19.7,-3.2,-1.1,7.2
COCCN(Cc1ccccc1)C(=O)c1cc(-c2ccc(OC)c(OC)c2)nc2ccccc12,6.3,14.6,-20.5,16.3,1.4,2.6
Cc1c(N=C/C=C/c2ccccc2)c(=O)n(-c2ccccc2)n1C,0.7,-25.6,17.9,99.9*,-13.7,-31.0
